Compound activity as filed in PubChem BioAssay.
This is a sample that favours compounds with a hit; in the whole collection about 2% have one here.
Jurkat tox 60K: cytotoxicity toward Jurkat cells; Jurkat E6.1 viability, ATP luminescence, 48 h; inhibition, % at 4 µM; actives 1.2% (n = 56,000);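 active = inhibition above the mean inhibition of all tested compounds plus 3 SD, cut at about 28% in these data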
SKBR3 24h inh: SK-BR-3 proliferation inhibitors | SK-BR-3 viability, CellTiter-Glo ATP luminescence, 24 h; stronger effect = lower value | viability, % at 10 µM | AID 847 | actives 0.47% (n = 41,000);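 active = viability at or below the median of all test compounds minus 3 SD, in both replicates if run twice, cut at about 45% in these data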
Her2 expr inh: lowers expression of human Her2 kinase | P04626 | SKBR-3 HER2 protein level, AlphaScreen, 18-24 h; stronger effect = lower value | HER2 level % of control, % at 10 µM | actives 0.69% (n = 65,000) | AID 645;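 active = HER2 level under 5% of the carrier-only control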;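 note: lower value means stronger loss of Her2 protein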
Target sequence (P04626 whole entry, looked up): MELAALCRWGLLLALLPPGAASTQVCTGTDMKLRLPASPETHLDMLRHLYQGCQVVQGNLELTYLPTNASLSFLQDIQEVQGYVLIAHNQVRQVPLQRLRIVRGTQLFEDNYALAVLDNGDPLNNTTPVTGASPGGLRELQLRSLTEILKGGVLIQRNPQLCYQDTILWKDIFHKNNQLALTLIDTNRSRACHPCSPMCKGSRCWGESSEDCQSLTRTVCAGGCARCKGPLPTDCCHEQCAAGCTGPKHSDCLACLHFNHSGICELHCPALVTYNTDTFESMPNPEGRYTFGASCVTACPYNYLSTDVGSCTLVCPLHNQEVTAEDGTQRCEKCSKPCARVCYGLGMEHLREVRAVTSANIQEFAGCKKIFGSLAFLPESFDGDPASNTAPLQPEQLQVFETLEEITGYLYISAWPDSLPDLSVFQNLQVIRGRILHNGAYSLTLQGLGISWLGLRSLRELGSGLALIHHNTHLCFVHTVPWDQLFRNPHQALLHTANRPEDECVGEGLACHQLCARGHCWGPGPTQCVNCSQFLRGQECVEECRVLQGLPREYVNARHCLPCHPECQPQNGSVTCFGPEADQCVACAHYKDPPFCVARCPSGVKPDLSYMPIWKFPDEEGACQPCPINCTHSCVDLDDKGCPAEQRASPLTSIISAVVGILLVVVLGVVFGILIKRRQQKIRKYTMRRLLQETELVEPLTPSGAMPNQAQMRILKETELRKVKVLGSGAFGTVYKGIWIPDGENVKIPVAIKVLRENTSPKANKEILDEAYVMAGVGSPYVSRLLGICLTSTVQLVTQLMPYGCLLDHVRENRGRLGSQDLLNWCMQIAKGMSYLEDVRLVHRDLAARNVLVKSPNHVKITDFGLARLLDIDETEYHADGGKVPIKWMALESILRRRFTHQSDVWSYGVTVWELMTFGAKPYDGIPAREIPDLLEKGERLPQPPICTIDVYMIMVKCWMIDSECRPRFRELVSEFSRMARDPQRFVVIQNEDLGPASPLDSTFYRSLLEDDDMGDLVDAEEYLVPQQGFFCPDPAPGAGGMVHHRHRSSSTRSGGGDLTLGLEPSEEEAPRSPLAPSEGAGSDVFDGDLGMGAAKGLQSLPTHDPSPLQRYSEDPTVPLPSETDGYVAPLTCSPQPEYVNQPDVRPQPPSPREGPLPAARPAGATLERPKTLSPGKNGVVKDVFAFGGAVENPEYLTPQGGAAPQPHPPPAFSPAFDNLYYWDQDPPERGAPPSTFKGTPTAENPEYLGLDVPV
Each line names hits and unclear results; the compound was inactive in the other large screens.

NC(=O)NC(Cc1ccccc1)C(=O)NCC1(N2CCCCC2)CCCCC1 (configuration not stated)	none (no result: SKBR3 24h inh)
Cc1cc(C)c(O)c(-c2cc(C(=O)Nc3ccc(S(=O)(=O)N4CCOCC4)cc3)[nH]n2)c1	Her2 expr inh -11
CCCOC(=O)C1=C(C)NC2=C(C(=O)CCC2)C1c1cccc(OC)c1OC (configuration not stated)	none (no result: SKBR3 24h inh)
Clc1cccc(-c2nnc(-c3ccccc3)o2)c1	SKBR3 24h inh 18, Her2 expr inh -8.2
CC(C)c1cc(C(=O)Nc2cc(Cl)ccc2O)no1	Jurkat tox 60K 54
COC(=O)C1=C(N)Oc2cc(N(C)C)ccc2C1c1ccccc1OC (configuration not stated)	Jurkat tox 60K 75 (no result: SKBR3 24h inh)
Nc1c(C(=O)NCCN2CCOCC2)c2nc3ccccc3nc2n1-c1ccc2c(c1)OCO2	none
CC1Cc2ccccc2N1C(=O)CCn1c(=O)sc2ccccc21 (configuration not stated)	none (no result: SKBR3 24h inh)
O=C(CCCCn1c(=O)c2ccccc2n(Cc2ccc(F)cc2)c1=O)NCc1ccco1	Jurkat tox 60K 37
CC1(C)NC(=O)N(CC(O)CN2CCOCC2)C1=O (configuration not stated)	none
O=S(=O)(Nc1cccc2ncccc12)c1cccs1	Jurkat tox 60K 76, Her2 expr inh -7.3 (no result: SKBR3 24h inh)
c1ccc(Nc2nc(-c3cccs3)cs2)nc1	none
COC(=O)c1ccc(Cn2cnc3c(sc4nc(N5CCOCC5)c5c(c43)CCCC5)c2=O)o1	none (no result: Jurkat tox 60K)
CCc1nc(C)ccc1OCC(=O)O	none (no result: SKBR3 24h inh)
Cc1cc(N2CCC3(CC2)OCCO3)n2nc(C)c(-c3ccc(Cl)cc3)c2n1	Her2 expr inh -19 (no result: Jurkat tox 60K, SKBR3 24h inh)
O=C1CCCC(O)=C1C=Nc1ccc(O)cc1	none (no result: SKBR3 24h inh)
Cc1cccc(-n2ncc3c(N4CCN(c5nc(C)cc(C)n5)CC4)ncnc32)c1	none (no result: SKBR3 24h inh)
COC(=O)C1=C(N)Oc2cc(C)n(CC3CCCO3)c(=O)c2C1c1ccc(Cl)cc1 (configuration not stated)	none
CCOc1cc(N2CCOCC2)c(OCC)cc1NC(=O)CCS(=O)(=O)c1ccc(Cl)cc1	none (no result: SKBR3 24h inh)
Cc1nc(CSc2nnc(C)s2)cs1	none (no result: Jurkat tox 60K, SKBR3 24h inh)
COc1cc(C2Nc3ccccc3C(=O)N2c2ccccc2OC)ccc1O (configuration not stated)	none (no result: SKBR3 24h inh)
Cc1ccc(/C=C/C2=Cc3c(sc(NC(=O)CSc4n[nH]c(N)n4)c3C#N)C(C)(C)C2)o1	Her2 expr inh -1.5 (no result: SKBR3 24h inh)
Cc1cnc(-c2nnc(N(C)C(=O)c3ccncc3)s2)cn1	none
COCc1cc(C)nc(Nc2ccc(C)c(C)c2)c1C#N	Her2 expr inh -3.1 (no result: SKBR3 24h inh)
CCN(CC(F)(F)C(F)F)S(=O)(=O)c1ccc(NC(=O)OC)cc1	none
Cc1ccc(N2C(=O)CC3(CC4C=CC3C4)C2=O)cc1 (configuration not stated)	none (no result: Jurkat tox 60K)
CCC(=O)N[C@@H]1CC(C(C)(C)NC(=O)CC)CC=C1C (some centres not stated)	none (no result: Jurkat tox 60K)
CCn1ncc(C2=NOC(C(=O)NCc3ccc(Cl)cc3)C2)c1C (configuration not stated)	Jurkat tox 60K 92 (no result: SKBR3 24h inh)
Cc1ccc(NC(=O)CCSc2nnnn2-c2ccc3c(c2)OCO3)cc1C	none
COc1ccc(-n2nnc3c(SCC(=O)NCC4CCCO4)ncnc32)cc1 (configuration not stated)	Her2 expr inh -0.9 (no result: SKBR3 24h inh)
Cc1ccc(-c2csc3ncnc(Sc4nnc(CN5CCCCCC5=O)o4)c23)cc1	Jurkat tox 60K 71, Her2 expr inh -25 (no result: SKBR3 24h inh)
Cc1nc(C)c(C(=O)Nc2ccc(Oc3ccccc3)cc2)o1	Jurkat tox 60K 30 (no result: SKBR3 24h inh)
O=C(NCC(=O)N(CCc1ccccc1)C(C(=O)NC1CCCC1)c1cccnc1)c1ccco1 (configuration not stated)	Her2 expr inh -19
CCCC1=C(C(=O)OCC)C(c2ccc(O)cc2)n2ncnc2N1 (configuration not stated)	none
CC12CCCCC1(O)[N+](=O)C1=C(CCCC1)N2[O-] (configuration not stated)	Her2 expr inh -17
COc1ccc(-n2nnc3c(SCC(=O)N4CCCc5ccccc54)ncnc32)cc1	none (no result: SKBR3 24h inh)
O=C(c1cccs1)N1CCC(c2nc(-c3ccc(S(=O)(=O)N4CCOCC4)cc3)no2)CC1	none
CC(=O)c1sc(N2C(=O)c3oc4ccccc4c(=O)c3C2c2ccc(C)o2)nc1C (configuration not stated)	none (no result: SKBR3 24h inh)
O=C(O)c1cc2c(s1)-c1ccccc1OC2	none (no result: Jurkat tox 60K)
COC(=O)c1ccc(C)c(NS(=O)(=O)c2ccc3c(c2)OCCO3)c1	Jurkat tox 60K 92 (no result: SKBR3 24h inh)
CCOC(=O)C1=C(C)N=c2s/c(=C3\C(=O)Nc4ccccc43)c(=O)n2C1c1ccc2c(c1)OCO2 (configuration not stated)	none
COC(=O)c1cc2ccsc2n1CC(=O)Nc1ccc(N(C)C)cc1	none (no result: SKBR3 24h inh)
CCn1c(-c2ccc(N(C)C)cc2)nc2ccccc21	Jurkat tox 60K 50
CCCc1cc(C(=O)Nc2cc(Br)ccc2O)no1	Jurkat tox 60K 46 (no result: SKBR3 24h inh)
COc1ccccc1-c1nnc(Nc2nc3c(OC)cccc3s2)o1	Jurkat tox 60K 87
N#Cc1c(NCc2ccccc2)ccnc1NCc1cccnc1	Jurkat tox 60K 69
COc1ccc(OC)c(C(c2nnnn2C2CCCC2)N2CCN(c3ccccc3)CC2)c1 (configuration not stated)	none (no result: SKBR3 24h inh)
COc1ccccc1N1CCN(CC(=O)c2c(C)[nH]c3ccccc23)CC1	none
CN(C)c1ccnc(NCc2ccccc2)c1C#N	none (no result: SKBR3 24h inh)
COC(=O)C1=C(N)Oc2cc(C)n(CC3CCCO3)c(=O)c2C1c1ccccc1OC (configuration not stated)	none
CCOC(=O)c1ccc(N=CC2=C(O)CC(c3ccco3)CC2=O)cc1 (configuration not stated)	none (no result: Jurkat tox 60K)
Nc1ccc(S(=O)(=O)N2CCCc3ccccc32)cc1	none (no result: SKBR3 24h inh)
Cc1nc(N)sc1-c1nnc(SCC(=O)Nc2nccs2)n1C	none
Cc1cc2oc(=O)cc(CN3CCC(C)CC3)c2c(C)c1Cl	none
Cc1onc(-c2ccccc2)c1C(=O)Nc1cc(C(F)(F)F)ccc1N1CCOCC1	Jurkat tox 60K 87 (no result: SKBR3 24h inh)
O=C1C(Cl)=C(NCC2CCCO2)C(=O)N1CCc1ccccc1 (configuration not stated)	none
CC(CCc1ccccc1)NC(=O)C1CCN(S(=O)(=O)N2CCCCC2)CC1 (configuration not stated)	none (no result: SKBR3 24h inh)
Cc1nc2cc(F)ccc2n1C1CCN(S(=O)(=O)c2ccccc2)CC1	none
COc1ccc(OC)c(C2CC(=O)c3c([nH]c(C(=O)OCC4CCCO4)c3C)C2)c1 (configuration not stated)	none (no result: SKBR3 24h inh)
CCCCn1c(SCC(=O)Nc2cc(NC(=O)c3ccco3)ccc2C)nc2ccccc2c1=O	Her2 expr inh -16
OC(CNC1CCCCC1)CN1CCN(CC(O)CNC2CCCCC2)CC1 (configuration not stated)	none (no result: SKBR3 24h inh)
C=CCN(CC=C)S(=O)(=O)c1ccc2nc(NC(=O)C(C)C)sc2c1	Jurkat tox 60K 72
CCCc1cc(C(=O)Nc2ccc(C)cc2)no1	none (no result: SKBR3 24h inh)
Cc1cc(NC(=O)COC(=O)c2cccc(S(=O)(=O)N3CCOCC3)c2)no1	none (no result: SKBR3 24h inh)
COc1ccc(N2CCN(c3nc4c(c(=O)[nH]c(=O)n4C)n3CCCc3ccccc3)CC2)cc1	none (no result: Jurkat tox 60K)
O=C(CN(Cc1cccs1)C(=O)CNC(=O)c1ccco1)NC1CCCCC1	none (no result: SKBR3 24h inh)
Cc1c(O)nc(SC2CC(=O)N(c3ccccc3)C2=O)[nH]c1=O (configuration not stated)	none
COCCNC(=O)NC1(C(F)(F)F)Oc2ccc(Cl)cc2O1 (configuration not stated)	none (no result: Jurkat tox 60K)
COc1ccc(Nc2nc(N3CCCC3)c3ccccc3n2)cc1	Her2 expr inh -5.6 (no result: SKBR3 24h inh)
CC(=O)Nc1nc2n(n1)C(c1ccccc1)C=C(c1ccccc1)N2 (configuration not stated)	none
CCn1c(-c2ccc(N)cc2)nc2ccccc21	none (no result: SKBR3 24h inh)
O=C1NC2(CCCC2)N=C1c1ccc(Cl)cc1	none (no result: SKBR3 24h inh)
Cc1ncoc1C(=O)Nc1ccc(Oc2ccccc2)cc1	none (no result: SKBR3 24h inh)
CCOC(=O)C1=C(C)NC(=O)NC1c1ccc2c(c1)OCCO2 (configuration not stated)	none
